Among the data in PubChem BioAssay are z-score and composite z-score values, retold here.

A short description of test [1]: E. coli DRC41 culture turbidity changes, primary screen, E. coli filamentation inducer project, strain DRC41, OD650, 48 h (AID 1152).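 Also: E. coli MC1000 strain DRC41 lacking acrAB efflux pump and sulA.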 To be noted: E. coli DRC41 (acrAB sulA), higher = more signal, called active from +8 up or from −8 down.
Test [2] in a line: small-molecule binders of probe aLefty1, primary screen, biochemical, small-molecule microarray, 635/667 nm fluorescence (AID 1153).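 Also: score merges spot fluorescence with signal-to-noise ratio from the scanned slide images.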 To be noted: higher = more signal.
Test [3] is described as follows: PSAC antagonists in infected red cells, primary screen, cell-based, P. falciparum Indochina, OD700, 1 h (AID 1154). To be noted: P. falciparum Indochina infected RBC osmotic lysis, higher = more signal, called active from +8 up or from −8 down.
A short description of test [4]: PSAC antagonists in infected red cells, primary screen, cell-based, P. falciparum Indochina, OD700, 2 h (AID 1155).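 Also: lysis reports solute entry through the parasite surface anion channel PSAC; channel blockers reduce lysis of infected cells.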 To be noted: P. falciparum Indochina infected erythrocytes, osmotic lysis OD700; higher = more signal, called active from +8 up or from −8 down.
A short description of test [5]: osmotic lysis modulators in infected erythrocytes, primary screen, PSAC antagonist project, cell-based, P. falciparum Indochina, OD700, 3 h (AID 1156). To be noted: higher = more signal, called active from +8 up or from −8 down.
Test [6] can be described thus: PSAC antagonists in infected red cells, primary screen, cell-based, P. falciparum Indochina, OD700, 18 h (AID 1157). To be noted: P. falciparum Indochina infected erythrocytes, osmotic lysis OD700, 18 h; higher = more signal, called active from +8 up or from −8 down.
A short description of test [7]: modulators of S6 phosphorylation in cells, primary screen, cell-based, A549, cytoblot, luminescence, serum-stimulated (AID 1158).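 Also: serum-stimulated A549 lung adenocarcinoma cells; signal is phosphorylated S6 detected by cytoblot immunostaining with HRP secondary.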 To be noted: A549 phospho-S6 cytoblot, 5 h, higher = more signal.
The target of test [8] is NADPH oxidase 2 (Homo sapiens) (UniProt P04839). The experiment in a line: NOX2-dependent H2O2 signal modulators, primary screen, NOX inhibitor project, cell-based, HEK293-NOX2, PMA-stimulated, Amplex Red fluorescence (AID 1159). Also: test concentration not given here. To be noted: 45 min, higher = more signal, called active from +8 up or from −8 down.
Chain of NADPH oxidase 2 (Homo sapiens) (P04839 whole entry, looked up): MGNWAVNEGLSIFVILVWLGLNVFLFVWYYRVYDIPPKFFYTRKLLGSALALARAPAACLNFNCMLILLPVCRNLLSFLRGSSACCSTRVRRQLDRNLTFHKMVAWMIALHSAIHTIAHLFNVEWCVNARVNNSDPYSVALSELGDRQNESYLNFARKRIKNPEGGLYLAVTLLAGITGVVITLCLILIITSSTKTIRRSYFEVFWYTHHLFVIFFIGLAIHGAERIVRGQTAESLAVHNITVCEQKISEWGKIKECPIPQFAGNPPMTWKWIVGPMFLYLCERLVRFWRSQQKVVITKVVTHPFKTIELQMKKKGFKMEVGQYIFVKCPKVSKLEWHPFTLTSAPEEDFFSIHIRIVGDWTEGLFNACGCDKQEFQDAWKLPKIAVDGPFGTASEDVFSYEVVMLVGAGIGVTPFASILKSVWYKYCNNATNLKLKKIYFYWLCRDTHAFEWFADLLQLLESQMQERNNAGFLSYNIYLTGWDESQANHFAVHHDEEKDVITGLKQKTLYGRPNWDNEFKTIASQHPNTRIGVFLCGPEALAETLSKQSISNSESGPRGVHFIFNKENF
In test [9] the target is NADPH oxidase 4 (Homo sapiens) (UniProt Q9NPH5). The experiment in a line: NOX4-dependent H2O2 signal modulators, primary screen, NOX inhibitor project, cell-based, HEK293-NOX4, tetracycline-induced, Amplex Red fluorescence (AID 1160). To be noted: 45 min, higher = more signal, called active from +8 up or from −8 down.
Chain of NADPH oxidase 4 (Homo sapiens) (Q9NPH5 whole entry, looked up): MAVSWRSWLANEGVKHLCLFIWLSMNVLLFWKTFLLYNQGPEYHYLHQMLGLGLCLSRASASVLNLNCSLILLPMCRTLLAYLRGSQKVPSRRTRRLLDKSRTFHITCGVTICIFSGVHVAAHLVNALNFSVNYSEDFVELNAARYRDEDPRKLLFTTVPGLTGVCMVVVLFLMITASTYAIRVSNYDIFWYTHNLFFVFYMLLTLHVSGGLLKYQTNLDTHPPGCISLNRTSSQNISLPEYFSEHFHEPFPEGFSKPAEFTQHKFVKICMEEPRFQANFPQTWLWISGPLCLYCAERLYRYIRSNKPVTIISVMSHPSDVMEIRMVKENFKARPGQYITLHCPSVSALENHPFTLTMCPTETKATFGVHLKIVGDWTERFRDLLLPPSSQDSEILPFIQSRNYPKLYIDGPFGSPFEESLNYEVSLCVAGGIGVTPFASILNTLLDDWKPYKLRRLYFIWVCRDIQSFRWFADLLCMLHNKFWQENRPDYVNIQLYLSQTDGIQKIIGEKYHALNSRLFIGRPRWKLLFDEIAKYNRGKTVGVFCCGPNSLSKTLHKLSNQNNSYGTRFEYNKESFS
The target in test [10] is NADPH oxidase 5 (Homo sapiens) (UniProt Q96PH1). The experiment in a line: NOX5-dependent H2O2 signal modulators, primary screen, NOX inhibitor project, cell-based, HEK293-NOX5, Amplex Red fluorescence (AID 1161). To be noted: HEK293-NOX5, ionomycin, 45 min, higher = more signal.
Chain of NADPH oxidase 5 (Homo sapiens) (Q96PH1 whole entry, looked up): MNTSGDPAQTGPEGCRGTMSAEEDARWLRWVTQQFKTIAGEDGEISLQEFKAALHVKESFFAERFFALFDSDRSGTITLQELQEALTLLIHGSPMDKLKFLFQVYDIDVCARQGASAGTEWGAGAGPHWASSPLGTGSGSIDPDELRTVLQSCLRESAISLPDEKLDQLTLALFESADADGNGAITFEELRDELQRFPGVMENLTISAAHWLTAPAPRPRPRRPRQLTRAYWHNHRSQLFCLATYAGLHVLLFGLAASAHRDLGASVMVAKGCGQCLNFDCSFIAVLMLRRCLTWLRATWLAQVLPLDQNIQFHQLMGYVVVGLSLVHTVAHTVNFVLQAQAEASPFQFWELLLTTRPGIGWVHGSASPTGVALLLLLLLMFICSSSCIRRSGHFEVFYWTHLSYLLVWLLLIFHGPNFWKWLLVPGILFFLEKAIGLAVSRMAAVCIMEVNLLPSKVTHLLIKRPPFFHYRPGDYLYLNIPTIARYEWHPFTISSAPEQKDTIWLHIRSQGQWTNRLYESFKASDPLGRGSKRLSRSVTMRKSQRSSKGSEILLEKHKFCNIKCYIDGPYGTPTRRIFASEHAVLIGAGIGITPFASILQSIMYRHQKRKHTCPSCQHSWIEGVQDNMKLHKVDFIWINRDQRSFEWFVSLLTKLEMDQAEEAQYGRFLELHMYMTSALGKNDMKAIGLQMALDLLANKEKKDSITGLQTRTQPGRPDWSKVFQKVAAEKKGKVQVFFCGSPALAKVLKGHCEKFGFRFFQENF
The nature of test [11]: A549 cell viability effects, profiling panel, calcein-AM fluorescence, 48 h, basal (AID 1162). Also: test concentration not given here. To be noted: higher = more signal.
Test [12] can be described thus: adipocyte viability effects, profiling panel, cell-based, 3T3-L1 adipocytes, calcein-AM fluorescence, 48 h, basal (AID 1163). Also: test concentration not given here. To be noted: 3T3-L1 adipocytes viability, higher = more signal.
Test [13] is described as follows: HepG2 cell viability effects, profiling panel, calcein-AM fluorescence, 48 h, basal (AID 1164). Also: test concentration not given here. To be noted: higher = more signal.
A short description of test [14]: MM1S cell viability effects, profiling panel, calcein-AM fluorescence, 48 h, basal (AID 1165).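 Also: viability of MM1S multiple myeloma cells under basal unstimulated conditions; test concentration not given here.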 To be noted: higher = more signal.
The nature of test [15]: basal RPMI8226 viability, no added stimulus, profiling panel, cell-based, calcein-AM fluorescence, 48 h, PK04 Diversity Set (AID 1166).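 Also: cells grown under basal conditions without added stimulus; test concentration not given here.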 To be noted: RPMI8226 myeloma viability, higher = more signal.
Test [16] in a line: basal HepG2 mitochondrial membrane potential changes, profiling panel, cell-based, JC-1 fluorescence, 24 h, 100 nL compound (AID 1167). Also: test concentration not given here. To be noted: higher = more signal.
Test [17] in a line: basal 3T3-L1 adipocyte mitochondrial potential changes, profiling panel, cell-based, JC-1 fluorescence, 3T3-L1 adipocytes, 24 h, 100 nL compound (AID 1168). Also: test concentration not given here. To be noted: JC-1 mitochondrial fluorescence, higher = more signal, called active from +8 up or from −8 down.
A short description of test [18]: basal RPMI8226 mitochondrial membrane potential changes, profiling panel, cell-based, JC-1 fluorescence, 24 h, 100 nL compound (AID 1169). Also: test concentration not given here. To be noted: RPMI8226 myeloma, JC-1 mitochondrial potential fluorescence, higher = more signal.
The nature of test [19]: basal MM1S mitochondrial membrane potential changes, profiling panel, cell-based, JC-1 fluorescence, 24 h, 100 nL compound (AID 1170). Also: test concentration not given here. To be noted: higher = more signal.
Test [20] is described as follows: A549 lung cancer cell viability effects, profiling panel, resazurin fluorescence, 24 h, PK04 Diversity Set (AID 1171). Also: test concentration not given here. To be noted: higher = more signal, called active from +8 up or from −8 down.

Calls of active or inactive are those of the source.

For the compound `CO[C@H]1O[C@H](CO)[C@@H](OC(=O)Nc2ccccc2-c2ccccc2)[C@H](OC(=O)Nc2ccccc2)[C@H]1OC(=O)Nc1ccccc1`, the z-score in test [1] is 0.299 (inactive); in [3], 2.62 (inactive); in [4], 0.772 (inactive); in test [5] it was 0.375 (inactive); in test [6] it was 0.521 (inactive); in [7], 0.144. For the same compound, the z-score in test [8] is -1.62 (inactive); in test [9] it was -1.72 (inactive); in test [10], -1.4; in test [11], -1.66; in test [12], 1.29; in test [13] it was -1.74. Further, the z-score in [14] was -2.76; in test [15], -3.36; in test [16], -0.216; in test [17], 0.877 (inactive); in test [18] it was -0.747; in [19], -0.558. The z-score in test [20] is -3.34 (inactive). Moreover, in [2], the composite z-score came out at 0.0405.

With `CN1C(=O)C2C=CC(C(O)c3ccc(-c4ccccc4)s3)N(NC(=O)OC(C)(C)C)C2C1=O` (stereo not given), the z-score in [1] was -0.898 (inactive); in test [3] it was 0.976 (inactive); in test [4] it was 0.524 (inactive); in test [5] it was -0.254 (inactive); in [6], 0.998 (inactive); in test [7], -1.06. The z-score in [8] is -0.0373 (inactive); in test [9] it was -1.58 (inactive); in [10], -0.722; in test [11], -0.823; in [12] it was -1.6; in test [13] it was -0.68. Besides, the z-score in test [14] is 0.244; in [15], -0.906; in test [16] it was -1.73; in [17] it was -0.339 (inactive); in test [18], -0.0635; in test [19], 0.856. Moreover, in test [20], the z-score is 0.117 (inactive). For the same compound, the composite z-score in test [2] stood at 0.335.

Regarding `COC(=O)[C@@]1(Cc2ccccc2)[C@H]2c3cc(C(=O)N(C)C)n(CCSC(=N)N)c3C[C@H]2CN1C(=O)c1ccccc1`, the z-score in test [1] was -0.817 (inactive); in test [3], 0.929 (inactive); in test [4], 0.542 (inactive); in [5], 0.746 (inactive); in [6], 0.494 (inactive); in [7] it was -0.0307. In addition, the z-score in [8] is 0.251 (inactive); in [9] it was -0.357 (inactive); in [10], -1.01; in [11] it was -0.944; in [12] it was 0.451; in test [13], -1.11. In addition, the z-score in [14] was -0.948; in [15] it was -1.07; in test [16], 0.121; in [17] it was -1.1 (inactive); in test [18] it was -0.889; in test [19], -0.656. The z-score in [20] was -0.541 (inactive). Moreover, in test [2], the composite z-score came out at 0.138.

Regarding `C[C@@H]1ON(c2ccc(I)cc2)[C@H](c2cccc(NC(=O)OCC3c4ccccc4-c4ccccc43)c2)[C@H]1C(=O)N1C(=O)OC[C@H]1Cc1ccccc1`, the z-score in test [1] is 1.26 (inactive); in test [3], -0.261 (inactive); in [4], 0.755 (inactive); in [5], 0.0181 (inactive); in test [6], 0.0584 (inactive); in test [7] it was -0.447. The z-score in test [8] was -0.143 (inactive); in [9], -2.58 (inactive); in test [10], -2.6; in test [11] it was 1.25; in test [12], 0.575; in [13] it was 0.671. Further, the z-score in [14] is -0.749; in [15] it was -0.326; in test [16], -0.194; in test [17], 1.54 (inactive); in test [18] it was -1.19; in test [19] it was 1.78. For the same compound, the z-score in test [20] is 0.623 (inactive). The compound further returned a composite z-score in [2] of 0.185.

With `C=CCC(OC(C)=O)[C@@H]1[C@@H](N(Cc2cc3ccccc3o2)C(=O)c2cccc3ccccc23)c2cc(OCCCO)ccc2N1C(=O)c1ccc2ccccc2n1` (stereo not given in full), the z-score is 0.595 (inactive) in test [1]; 1.53 (inactive) in test [3]; 0.26 (inactive) in [4]; 0.266 (inactive) in test [5]; 0.506 (inactive) in test [6]; 0.231 in [7]. In addition, the z-score in test [8] was 0.889 (inactive); in test [9] it was -0.605 (inactive); in test [10], -1.64; in [11], 0.375; in [12], 0.756; in test [13] it was 0.601. The z-score is -1.14 in test [14]; -2.01 in [15]; 2.42 in test [16]; -0.961 (inactive) in test [17]; -0.211 in test [18]; -0.245 in test [19]. The z-score in test [20] is -0.985 (inactive). In test [2], this compound returned a composite z-score of -0.239.
